Source: PubChem BioAssay AID504428 (National Center for Advancing Translational Sciences (NCATS), 2011)
The list shows a part of the results. Where a call stands in place of a potency, no number is given. Activity calls are given as the source filed them.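 The calls were made as follows: active = compounds that inhibited Clk3 enough in the ten-dose series to give a half-maximal potency; inactive = the rest.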

Molecular target: Dual specificity protein kinase CLK3 (Homo sapiens) (UniProt P49761)
Test: Kinase Inhibition Study on Inhibitors of CDC-like Kinase 3 (Reaction Biology data)
Settings: recombinant CLK3 kinase assay, 10 uM ATP
Source text: NIH Molecular Libraries Probe Production Centers Network [MLPCN] NIH Chemical Genomics Center [NCGC] MLPCN Grant: 1R03MH084827-01 Assay Submitter (PI): Tom Misteli NCGC Assay Overview: Alternative splicing of pre-mRNAs plays a major role in the regulation of eukaryotic gene expression. Alternative splicing is now thought to be one of the primary reasons for the complexity of higher organisms leading to an average of three protein isoforms per gene. Aberrant splicing can lead to a number of diseases and is known to play a role in rare genetic diseases such as progeria syndrome. Hutchinson-Gilford Progeria Syndrome (HGPS) is a pediatric premature aging disease caused by a spontaneous mutation in the lamin A/C (LMNA) gene due to a single point mutation in the lamin A gene effecting 1 in 4 million people. To identify both specific splicing modulators of the lamin A gene as well as general splicing modulators, a cell-based HTS assay was developed using a minigene reporter system (AIDs, 1459 & 1487). […] This AID summarizes the characterization of lead compounds in Clk3.
All kinase reactions were performed using 10 uM ATP in the assay. 100% activity was taken from kinase reactions with DMSO alone (the vehicle used for compound stock solutions).

Sequence of Dual specificity protein kinase CLK3 (Homo sapiens) (P49761 whole entry, looked up): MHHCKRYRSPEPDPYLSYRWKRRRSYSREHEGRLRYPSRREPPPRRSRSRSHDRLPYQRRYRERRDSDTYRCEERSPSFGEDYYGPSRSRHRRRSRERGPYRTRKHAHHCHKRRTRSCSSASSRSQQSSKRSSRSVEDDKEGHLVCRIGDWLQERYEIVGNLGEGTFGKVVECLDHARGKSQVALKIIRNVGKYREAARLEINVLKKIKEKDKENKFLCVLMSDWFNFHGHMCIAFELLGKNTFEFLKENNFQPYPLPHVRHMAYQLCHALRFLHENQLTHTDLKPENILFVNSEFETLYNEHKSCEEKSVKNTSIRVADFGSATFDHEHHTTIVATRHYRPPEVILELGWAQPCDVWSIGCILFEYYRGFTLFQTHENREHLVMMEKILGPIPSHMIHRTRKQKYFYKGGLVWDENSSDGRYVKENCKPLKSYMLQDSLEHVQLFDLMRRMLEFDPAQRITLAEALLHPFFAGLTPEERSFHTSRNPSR

Row | Compound | outcome | Potency
1 | CN(Cc1cncn1C)c1ncnc2ccc(-c3ccc4c(c3)OCO4)cc12 | inactive | –
2 | c1coc(CCNc2ncnc3ccc(-c4ccc5c(c4)OCO5)cc23)c1 | – | 2.02 µM (active)
3 | CC(Nc1ncnc2ccc(-c3ccc4c(c3)OCO4)cc12)c1ccco1 (centres undefined) | – | 15 µM (active)
4 | c1nc(N2CCOCC2)c2cc(-c3ccc4c(c3)OCO4)ccc2n1 | inactive | –
